Only a selection was taken, and hits are over-represented in it overall.
nsP2pro primary: inhibitors of chikungunya virus nsP2 protease; 31,000 compounds, 1.1% hits; Potency, µM (series often up to 24.9 µM), hits mostly inhibitors; FRET peptide cleavage, nsP2pro, fluorescence 1 h; calls by dose curve; further: nearly all actives have a fitted effect of over 60% in size
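Purified recombinant nsP2pro (150 nM final) in 10 mM Tris-HCl pH 8.0 with 0.01% Tween 20 was preincubated 15 min at room temperature with compound (7 concentrations, up to 25 uM). FRET peptide 2 substrate (2.5 uM final) was then added; fluorescence was read after 1 h.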
Hits are given with their value; 0 = inactive.

SMILES	nsP2pro primary
CCC[C@H](N[C@@H](C)C(=O)N1[C@H](C(=O)O)C[C@@H]2CCCC[C@@H]21)C(=O)O	0
COC(=O)CCCCC(CCSS/C(CCO)=C(\C)N(C=O)Cc1cnc(C)nc1N)SC(C)=O (configuration not stated)	0
O=C([C@@H]1C[C@H](N2CCN(c3ncccn3)CC2)CN1)N1CCC(F)(F)C1	0
CCc1ccc(CN2CCc3nc(N4CCN(CC)CC4)ncc3C2)cc1	0
Cc1ccccc1CN1CCc2nc(N3CCN(c4ncccn4)CC3)ncc2C1	0
COc1ccccc1-c1cc([C@H]2CN3CC[C@H]2C[C@@H]3COC(=O)NC2CCCCC2)nc(C)n1	10µM
COc1ccc(CN2CCc3nc(C(=O)NCCOc4ccccc4)oc3CC2)cn1	3.5µM
COc1ccc(C(=O)NCC(c2cccnc2)N2CCN(c3ccccc3)CC2)cc1 (configuration not stated)	0
O=C(CN1C(=O)N/C(=C\c2cccn2-c2cccc(C(=O)O)c2)C1=O)Nc1cccc(Cl)c1	0
O=C(CC1C(=O)OCCN1Cc1ccccc1)Nc1cccc(C(F)(F)F)c1 (configuration not stated)	0
CCC1OC(=O)C(C)C(OC2CC(C)(OC)C(O)C(C)O2)C(C)C(OC2OC(C)CC(N(C)C)C2O)C(C)(O)CC(C)C2NC(COCCOC)OC(C2C)C1(C)O (configuration not stated)	0
CCc1ccc(NCc2cc3cc(OC)c(OC)cc3n(CC(=O)Nc3cc(C)ccc3C)c2=O)cc1	10µM
C=C(NC(=O)C(=C)NC(=O)c1csc(C2=N[C@H]3c4csc(n4)[C@H]4NC(=O)c5csc(n5)[C@H]([C@@](C)(O)[C@@H](C)O)NC(=O)[C@H]5CSC(=N5)C(=CC)NC(=O)[C@H]([C@@H](C)O)NC(=O)c5csc(n5)[C@]3(CC2)NC(=O)[C@H](C)NC(=O)C(=C)NC(=O)[C@H](C)NC(=O)[C@H](C(C)CC)N[C@@H]2C=Cc3c([C@H](C)O)cc(nc3[C@H]2O)C(=O)O[C@@H]4C)n1)C(N)=O (some centres not stated)	0
C[C@@H]1NC(=O)[C@@H]2CCCN2C(=O)[C@H](CC(N)=O)NC(=O)[C@@H]2CSSC[C@H](N)C(=O)N[C@H]3CSSC[C@H](NC1=O)C(=O)N[C@@H]([C@@H](C)O)C(=O)NCC(=O)N[C@H](C(=O)N[C@@H](Cc1ccc(O)cc1)C(=O)O)CSSC[C@H](NC(=O)[C@H](Cc1ccc(O)cc1)NC(=O)[C@H](CCC(=O)O)NC3=O)C(=O)N2	0
C[C@H](O)[C@H](O)[C@@H](O)[C@@H](O)C=O	0
NC1=N[C@@](c2cccc(-c3cncnc3)c2)(c2ccnc(C(F)F)c2)c2cccc(F)c21	0
Cc1ccnc(NC(=S)N2CCc3ccccc3C2)c1	0
O=S(=O)(NCCSc1nnnn1-c1ccccc1)c1ccc(F)cc1	0
O=C(NCc1ccccc1)c1cc2sccc2n1Cc1ccc(F)cc1	0
COc1ccccc1NC(=O)c1c(NCc2ccc(OC)c(OC)c2OC)sc2c1CCC2	0
COCc1nnc(C2CC3(CCN(C(=O)c4cccc(C)c4)CC3)CN2C)o1 (configuration not stated)	0
N#Cc1ccc(-c2ccc(=O)n(CC(=O)NCCc3ccccc3)n2)cc1	0
CCc1cc(C(=O)Nc2sc(C)c(CC)c2C#N)no1	11µM
O=C(Nc1cccc(F)c1)N1Cc2[nH]cnc2C[C@H]1c1nc(-c2ccncc2)no1	0
CCN1CCOC(=O)C1CC(=O)Nc1ccccc1C(F)(F)F (configuration not stated)	11µM
SMILES	nsP2pro primary
CCOC(=O)c1cnn(-c2ccccc2)c1NC(=O)c1cc2nc(-c3ccco3)cc(C(F)(F)Cl)n2n1	11µM
COc1ccc(-c2ccc3nc(-c4ccc(F)c(F)c4)oc3c2)c(OC)c1OC	0
CN(C)C1CCCN(C(=O)c2csc3c2CCCC3)CC1 (configuration not stated)	0
Cc1ccsc1CN(C)c1ncnc2ccc(-c3ccoc3)cc12	0
Cc1cccc(-n2cnc3cc(C(=O)N4CCCC(C(F)(F)F)C4)ccc32)c1 (configuration not stated)	0
Cc1cc(=O)oc2c3c(ccc12)OCN(Cc1ccc(Cl)cc1)C3	0
COC1=C2C[C@H](C)C[C@H](OC)[C@H](O)[C@@H](C)/C=C(/C)[C@H](OC(N)=O)[C@@H](OC)/C=C\C=C(\C)C(=O)NC(=CC1=O)C2=O	12.4µM
Cc1ccc(CN2CC(N(CC3CC3)C3CCOCC3)C2)cc1	0
Cc1cc(C)nc(NC(=S)N2CCN(c3ccc(F)c(F)c3F)CC2)c1	0
CN(Cc1ccc(OC(F)(F)F)cc1)Cc1cccc(C(F)(F)F)c1	0
OCC(CO)(CO)NCC(O)Cn1c2ccc(Cl)cc2c2cc(Cl)ccc21 (configuration not stated)	0
Cc1c(C(=O)OCC2CCCCC2)[nH]c2c1C(=O)CC(c1ccc(F)cc1)C2 (configuration not stated)	0
COc1cc2c(cc1CN1CCn3nc(C(O)CO)cc3C1)OCCO2 (configuration not stated)	0
Cc1cc(C)nc(NC(=S)N2CCN(c3cc(Cl)cc(C(F)(F)F)c3)CC2)c1	0
CCOC(=O)C1=CN(CC(=O)Nc2ccccc2C(F)(F)F)S(=O)(=O)N=C1C	0
Cc1onc(-c2c(F)cccc2Cl)c1C(=O)N[C@@H]1C(=O)N2[C@@H]1SC(C)(C)[C@H]2C(=O)O	0
NCc1ccccc1CC(=O)N[C@@H]1C(=O)N2C(C(=O)O)=C(CSc3nnnn3CC(=O)O)CS[C@H]12	12µM
COc1ccc(C(=O)Nc2ccc(S(=O)(=O)N(Cc3ccccc3)c3ccccc3)cc2)cc1	0
O=C(NC1CCCc2c1cnn2-c1ccc(F)cc1F)c1ccncc1 (configuration not stated)	0
COc1cccc2c1C(=O)c1c(O)c3c(c(O)c1C2=O)C[C@@](O)(C(=O)CO)C[C@@H]3O[C@H]1C[C@H](N)[C@H](OC2CCCCO2)[C@H](C)O1 (some centres not stated)	0
COC(=O)N(C)Cc1cccc(N2CCN(S(=O)(=O)c3cccc4ccccc34)CC2)c1F	0
CCOC(=O)[C@H](CCc1ccccc1)N[C@@H](C)C(=O)N1CCC[C@H]1C(=O)O	0
Cc1cccc(-c2ccc(=O)n(CC(=O)NCCc3ccccc3)n2)c1	0
O=C(Nc1cccc(Cl)c1)c1cc(-c2ccc[nH]2)n[nH]1	0
O=C(c1cc(Cl)c(O)c(Cl)c1)N1CS(=O)(=O)c2ccccc21	0
SMILES	nsP2pro primary
O=C(c1ccno1)N1C[C@@H]2OCC(=O)N(CC3CCCCC3)[C@@H]2C1	0
Fc1ccc(-c2ccc(CNCCSc3nnnn3-c3ccccc3)o2)cc1	12.6µM
C[C@H]1[C@H](OC(=O)CCC(=O)O)O[C@@H]2O[C@@]3(C)CC[C@H]4[C@H](C)CC[C@@H]1[C@@]24OO3	0
COc1ccc(NC(=O)c2c(NCc3sccc3C)sc3c2CCCC3)c(OC)c1	0
Cc1cc(CN2CCC23Cc2ccccc2NC3=O)no1 (configuration not stated)	0
CCOC(=O)N1CCc2c(sc(NCc3cccs3)c2C(=O)Nc2cc(OC)ccc2OC)C1	11µM
O=C(NCc1c[nH]c2ncccc12)c1cccnc1	0
CN[C@H]1C[C@@H](N)[C@H](O)[C@@H](O[C@@H]2O[C@H](CO)[C@H](O)[C@@H]3OC4(O[C@H]23)O[C@H]([C@@H](N)CO)[C@H](O)[C@H](O)[C@H]4O)[C@@H]1O (some centres not stated)	0
CCc1nc2ccc(C(=O)N3CCN(c4cccc(OC)c4)CC3)cc2nc1CC	0
Cc1ccc(-c2csc(NC(=O)c3ccncc3NS(=O)(=O)c3ccc(C)cc3)n2)cc1	0
O=C(c1ccc(F)cc1)N1C[C@@H]2C[C@H](C1)c1ccc(NS(=O)(=O)Cc3ccccc3)c(=O)n1C2	13µM
CC(=O)OC[C@@]12C(=O)C[C@@H](C)[C@]3(C[C@@H](c4ccoc4)OC3=O)[C@H]1CC[C@H](OC(C)=O)[C@]21CO1	0
Cc1ccc(S(=O)(=O)Nc2ccccc2C(=O)Nc2ccc(-c3ccccc3)cn2)cc1	0
C/C=C/C=C/C=C/C(=O)OC1C=C2C(O)OC(=O)[C@]2(O)[C@@]2(C)CCCC(C)(C)[C@H]12 (some centres not stated)	0
CC1=C(C(=O)Nc2ccccc2)C(c2cc(C)ccc2C)N2C(CC(=O)NC(C)C)=CSC2=N1 (configuration not stated)	0
CCOC(=O)c1[nH]c2c(c1C)C(=S)CC(c1ccco1)C2 (configuration not stated)	12.6µM
CC(=O)c1cccc(NC(=O)OC[C@H]2C[C@@H]3CCN2C[C@@H]3c2cc(C3CCCC3)nc(C)n2)c1	0
CN(Cc1ccccc1)C(=O)c1ccc(S(=O)(=O)Nc2ccccc2)cc1	0
Cc1cn2nnc(C(=O)NCc3ccc(C(C)C)cc3)c2c(=O)[nH]1	0
Nc1ccc(C(=O)Nc2ccc(-c3nc4ccccc4[nH]3)cc2)cc1Cl	0

Source: PubChem BioAssay
